IMPase cell inh = IMPase inhibition in cells | inhibition (IP1 accumulation), % at 46.1 µM | 120,000 tested, under 10 active | CHO-M1 cells, IP1 accumulation, HTRF TR-FRET ratio | AID 901 | P97697; active means well fitted curve in the direction sought with a large enough effect in the signal ratio, not every such curve was filed as active; inconclusive means small, poorly fitted or top-dose-only effect, or a change in a side signal; inactive means no such curve, though single readings can be large or run the other way; the % refers to the signal ratio;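 further: cells stimulated with carbachol in lithium chloride buffer; higher means more IMPase inhibition seen as more IP1 and lower FRET ratio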
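CHO-M1, 2000 cells/well, cultured 16–30 h; cpd up to 46 uM; carbachol (50 uM solution, stimulation buffer w/ 50 mM LiCl, pH 7.4), 30 min 37C; IP-One TR-FRET, 10 min RT; Ex 320/Em 665, 620; Hill-fit AC50.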
ALDH1A1 block = blocks purified human ALDH1A1 activity | Potency, µM (titrated, usually from 75.3 µM), hits mostly inhibitors | 220,000 compounds, 7.3% hits | Purified ALDH1A1, NADH fluorescence, propionaldehyde substrate | P00352; active means well fitted inhibition curve with a large enough effect, not every such curve was filed as active; inconclusive means small, poorly fitted or top-dose-only effect, or another doubt; inactive means no such curve, though single readings can be large or run the other way
Target sequence (P00352 whole entry, looked up): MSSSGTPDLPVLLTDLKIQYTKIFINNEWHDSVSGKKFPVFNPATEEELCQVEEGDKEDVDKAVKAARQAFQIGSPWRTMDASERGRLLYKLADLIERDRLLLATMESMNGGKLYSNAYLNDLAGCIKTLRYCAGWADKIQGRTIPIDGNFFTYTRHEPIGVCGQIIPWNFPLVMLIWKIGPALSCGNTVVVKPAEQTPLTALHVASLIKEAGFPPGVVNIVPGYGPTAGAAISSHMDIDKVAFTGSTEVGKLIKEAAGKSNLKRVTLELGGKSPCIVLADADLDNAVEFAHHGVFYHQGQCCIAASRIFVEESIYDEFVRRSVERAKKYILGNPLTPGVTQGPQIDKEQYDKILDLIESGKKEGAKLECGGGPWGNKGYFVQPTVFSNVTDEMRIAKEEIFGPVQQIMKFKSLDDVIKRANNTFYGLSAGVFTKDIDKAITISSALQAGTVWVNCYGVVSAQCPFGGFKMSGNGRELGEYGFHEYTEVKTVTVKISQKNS
HPGD inh = inhibitors of human 15-hydroxyprostaglandin dehydrogenase (HPGD); P15428; purified HPGD, NADH fluorescence kinetic, PGE2 substrate; Potency, µM, hits mostly inhibitors; 150,000 compounds, 4.3% hits; AID 894; active means well fitted inhibition curve with a large enough effect, not every such curve was filed as active; inconclusive means small, poorly fitted or top-dose-only effect, or another doubt; inactive means no such curve, though single readings can be large or run the other way
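NADH formation kinetics: reaction with 30 uM PGE2 and 1 mM NAD+ (final), 20 nM enzyme, Tris-HCl pH 8 with Tween 20, after 15 min compound preincubation at room temperature. Fluorescence change, last versus first of five reads.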
NPSR antag = neuropeptide S receptor (human) antagonism, cAMP; CHO-NPSR cells, cAMP TR-FRET, antagonist mode; Potency, µM (titrated, usually from 38.3 µM), usual class: inhibitors; 220,000 compounds, 1% hits; AID 1461; further: nearly all actives have a fitted effect of over 50% in size
IMPase Li inh = cell-permeable IMPase inhibitors with lithium potentiation. CHO-M1 cells, IP1 TR-FRET (IP-One), carbachol + lithium. Potency, µM (titrated, usually from 59.4 µM), most hits filed as inhibitors. 210,000 compounds, 0.35% hits;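 further: IP1 builds up when IMPase is blocked and the TR-FRET signal falls; nearly all actives have a fitted effect of over 50% in size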
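CHO cells stably expressing M1 receptor (2000/well, cultured 16–30 h) treated 30 min at 37C with compound plus low lithium. Cytosolic IP1 by TR-FRET (665/620 ratio and 620 channel) after 10 min lysis; AC50 by Hill fit.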
PNC inhibitor = inhibitors of perinucleolar compartment assembly; 140,000 compounds, 3.1% hits; PC3M PTB-GFP, PNC prevalence imaging, 16 h; active compounds read low; activity change (PNC), negative = inhibition, % at 10 µM;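 active means readout at or below -70, meaning at least 70% loss of cells showing the perinucleolar compartment, a nuclear body marking cancer cells; inconclusive means readout between -30 and a set limit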
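Read-out is percentage of cells bearing a perinucleolar compartment, from automated 20x imaging of fixed, Hoechst-stained PC3M PTB-GFP cells. Cells were seeded 4 h, then exposed 16 h to compound (23 nl of library stock) in duplicate plates.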
Each line names hits and unclear results; the compound was inactive in the other large screens. A selection: hits, their analogues and other compounds. The true share with any hit is near 11%. Unless noted, the call rests on the fitted dose curve; in most records, active means well fitted curve in the direction sought with a large enough effect; inconclusive means small, poorly fitted or top-dose-only effect, or another doubt; inactive means no such curve, though single readings can be large; an effect the other way counts as inactive or inconclusive.

O=C1N=c2ccccc2=C1c1c(O)n(-c2cccc(F)c2)[nH]c1=O	ALDH1A1 block 25µM, HPGD inh 5.6µM (no result: IMPase cell inh)
Cn1c(N)c(C(=O)COC(=O)c2cncc(Br)c2)c(=O)n(C)c1=O	ALDH1A1 block 11.2µM (no result: IMPase cell inh, HPGD inh, PNC inhibitor)
Oc1ccccc1-c1cc(-c2cccc(F)c2)n[nH]1	PNC inhibitor inconclusive
N#Cc1c(SCC(=O)OCc2ccccc2)nsc1SCC(=O)OCc1ccccc1	PNC inhibitor -100.5
O=c1oc2ccccc2c(O)c1/C=N/c1nc(-c2ccc(O)c(O)c2)cs1	ALDH1A1 block 3.55µM (no result: IMPase cell inh, NPSR antag, PNC inhibitor)
COc1ccc(C2C3=C(CCCC3=O)NC3=C2C(=O)c2ccccc23)cc1 (stereo not given)	none (no result: IMPase cell inh, ALDH1A1 block, HPGD inh, IMPase Li inh, PNC inhibitor)
CCC(=O)Nc1cccc(-c2cc3ccccc3oc2=O)c1	none (no result: IMPase cell inh, HPGD inh, PNC inhibitor)
CC1(C)CCCN(C(=O)c2ccc3c(c2NCCO)C(=O)c2ccccc2C3=O)C1	ALDH1A1 block inconclusive, HPGD inh 16µM (no result: IMPase cell inh)
COc1ccc(-c2nc3ccccc3c(=O)n2CCCn2ccnc2)cc1	ALDH1A1 block 14.1µM, PNC inhibitor inconclusive
O=C(/C=C/c1ccco1)N1CCN(c2ncccn2)CC1	ALDH1A1 block 14µM (no result: IMPase cell inh)
O=C(c1ccc(CNc2c(N3CCOCC3)c(=O)c2=O)cc1)N1CC=C(c2ccccc2)CC1	HPGD inh 25µM, NPSR antag inconclusive
Cc1cc(Br)c(OCC(=O)NN)c2c1CCC2	ALDH1A1 block 2µM (no result: IMPase cell inh, HPGD inh, IMPase Li inh, PNC inhibitor)
CCc1nnc(NC(=O)c2cccc(S(=O)(=O)N(C)c3ccccc3)c2)s1	HPGD inh 28µM
Cc1ccc(C2NCCS2)cc1 (stereo not given)	none (no result: IMPase cell inh, HPGD inh, PNC inhibitor)
CCS(=O)(=O)N1CCC(C(=O)NCCC2=CCCCC2)CC1	ALDH1A1 block inconclusive, PNC inhibitor inconclusive
Cc1nn(-c2cc(N3CCCCC3)ccc2[N+](=O)[O-])c(=O)c2ccccc12	none
COC(=O)C(NNc1ccccc1)(NC(=O)c1ccc(F)cc1)C(F)(F)F (stereo not given)	ALDH1A1 block inconclusive
O=c1c2c(-c3cccs3)csc2ncn1-c1ccc(Br)cc1	ALDH1A1 block inconclusive, HPGD inh inconclusive
Cn1cc(C=O)c2cc(F)ccc21	ALDH1A1 block 2.2µM (no result: IMPase cell inh, HPGD inh, PNC inhibitor)
COc1ccc(C2C(C(C)=O)=C(O)C(=O)N2c2nccs2)cc1OC (stereo not given)	none
Cc1[nH]n(-c2ccc(Cl)cc2)c(=O)c1/C=N/c1nnc(-c2ccccc2)s1	HPGD inh 28µM (no result: IMPase cell inh)
Cc1cccc(NC(=O)Cn2c(=O)n3nc(CCn4nc(C)cc4C)nc3c3ccccc32)c1	ALDH1A1 block 14µM
CC(C)(C)c1cnnn1-c1ccc(-c2csc(N)n2)cc1	ALDH1A1 block 18µM
COc1ccc(OC)c(-c2nc(CN(C)C(C)c3ccncn3)c(C)o2)c1 (stereo not given)	ALDH1A1 block inconclusive (no result: IMPase cell inh, HPGD inh, PNC inhibitor)
Cc1ccc(NC(=O)CSc2ncn(-c3ccccc3)n2)cc1C	none (no result: IMPase cell inh)
COc1cccc(-c2csc(N3CCN(C(=S)Nc4ccccc4Cl)CC3)n2)c1	IMPase cell inh inconclusive
Cc1ccc(C)c(NC(=O)CN(C)C(=O)c2nn(C)c(=O)c3ccccc23)c1	none (no result: IMPase cell inh, HPGD inh, PNC inhibitor)
COc1cc(C(=O)N2CCN(c3cc(Cl)ccc3Cl)CC2)cc(OC)c1OC	PNC inhibitor -88
Cc1cccc(-c2noc(CCC(=O)NCC3CCCO3)n2)c1 (stereo not given)	HPGD inh 25µM
CN(Cc1c(F)cccc1Cl)c1nnnn1-c1ccccc1	ALDH1A1 block inconclusive
O=S(=O)(c1ccc2oc3ccccc3c2c1)N1CCOCC1	none
Cc1ccc(CNC(=O)CS(=O)Cc2nc(-c3cccs3)oc2C)cc1 (stereo not given)	ALDH1A1 block inconclusive, HPGD inh 28µM
Cc1ccc(CNC(=S)Nc2ccc(C)c([N+](=O)[O-])c2)cc1	none (no result: HPGD inh, IMPase Li inh)
Cc1c(C(=O)O)cccc1N1C(=O)Nc2ccccc2N1O	PNC inhibitor inconclusive (no result: IMPase cell inh)
COCCNC(=O)C(C)Oc1ccc(Cl)cc1Cl (stereo not given)	HPGD inh 32µM
CN(C)S(=O)(=O)c1ccc(-c2csc(N/N=C/c3ccco3)n2)cc1	none (no result: IMPase cell inh, ALDH1A1 block, HPGD inh, IMPase Li inh, PNC inhibitor)

Screens: PubChem, National Center for Advancing Translational Sciences (NCATS)
